PubChem BioAssay

Legend:
[1] = system: Botulinum neurotoxin type F light chain protease (Clostridium botulinum); assay: Clostridium botulinum type F light chain protease inhibitors, microsphere substrate cleavage, validation (AID 588459); details: multiplex microsphere protease substrate cleavage assay, flow cytometry; at 10 µM; hits give high values
[2] = molecular target: Botulinum neurotoxin type A (Clostridium botulinum) (UniProt P0DPI0); assay: BoNT/A light chain protease inhibitors, biochemical, multiplex microsphere flow cytometry, validation set (AID 588460); details: at 10 µM, hits give high values
[3] = molecular target: Lethal factor (Bacillus anthracis) (UniProt P15917); assay: Bacillus anthracis lethal factor inhibition, microsphere flow cytometry protease assay, validation at 10 µM (AID 588461); details: multiplex microsphere protease cleavage assay, hits give high values

Measured: inhibition

COc1ccc2cc(-c3nc4ccccc4n3C)c(=O)oc2c1
inactive: [1] 2% | [2] 1.8% | [3] 1%

N#Cc1cc2c([nH]c1=O)CCCC2
inactive: [1] -0.1% | [2] -0.6% | [3] 2.6%

O=C(Nc1c(C(=O)O)[nH]c2ccccc12)NC1CCCCC1
inactive: [1] 1.6% | [2] 0.4% | [3] -2.2%

O=C1C(=O)N2C(=C1C(=O)N1CCCCCC1)c1ccccc1CC21CCCC1
inactive: [1] 0.3% | [2] 0.4% | [3] -3%

COCCOC(=O)C1=C(C)NC(C)=C(C(=O)OC(C)C)C1c1cccc([N+](=O)[O-])c1 (centres undefined)
inactive: [1] -2.2% | [2] -0.7% | [3] -4.8%

Clc1ccc2c(c1)[C@H]1OCC[C@H]1[C@@H](c1ccco1)N2
inactive: [1] 0.3% | [2] -0.7% | [3] -4.1%

CC[C@]1(O)C[C@@H]2CN(CCc3c([nH]c4ccccc34)[C@@](C(=O)OC)(c3cc4c(cc3OC)N(C)[C@H]3[C@@](O)(C(=O)OC)[C@H](OC(C)=O)[C@]5(CC)C=CCN6CC[C@]43[C@@H]65)C2)C1
inactive: [1] 16.1% | [2] 3.4% | [3] -0.3%

Cc1ccccc1C(=O)Oc1ccc(Sc2ccc(O)cc2)cc1
inactive: [1] -2% | [2] -0.4% | [3] -3.8%

COC(=O)C1=C(C)N(C)C(=S)NC1c1ccc(Cl)cc1 (centres undefined)
inactive: [1] -0.7% | [2] -0.5% | [3] -4%

CC(C)(Oc1ccc(CCNC(=O)c2ccc(Cl)cc2)cc1)C(=O)O
inactive: [1] -1.2% | [2] 0.1% | [3] 8.7%

Cc1ccc(-c2nn(-c3cccc(F)c3)cc2CN2CCN(c3ccccn3)CC2)o1
inactive: [1] -0.1% | [2] -0.9% | [3] -6.4%

COc1cc(CNc2ccc(C)c(C)c2)cc(OC)c1OC
inactive: [1] 1.8% | [2] 0.5% | [3] -8.9%

CC(C)[N+](C)(CCOC(=O)C1c2ccccc2Oc2ccccc21)C(C)C
inactive: [1] -0.1% | [2] 0.5% | [3] 4%

CC1(C)O[C@@H]2C[C@H]3[C@@H]4C[C@H](F)C5=CC(=O)C=C[C@]5(C)[C@@]4(F)[C@@H](O)C[C@]3(C)[C@]2(C(=O)CO)O1
inactive: [1] -0.5% | [2] 0.1% | [3] -6.8%

Nc1cccc2c1nnn2C1OC(CO)C(O)C(O)C1O (centres undefined)
inactive: [1] 0.7% | [2] 0.1% | [3] 3.5%

COc1ccc(C(=O)Nc2ccc(OC)c([N+](=O)[O-])c2)cc1Br
inactive: [1] 1.7% | [2] -0.3% | [3] 8.3%

COc1ccc(-c2onc(C)c2-c2ccc(C(=O)OC(C)C)o2)c(O)c1
inactive: [1] 1.1% | [2] 0.9% | [3] 0.9%

Cc1ccc(Cl)c(OCCCN(C)Cc2ccccc2)c1
inactive: [1] 2.8% | [2] 0.1% | [3] -7.8%

COc1ccc(CC(=O)NCC2(c3ccc(OC)c(OC)c3)CCOCC2)cc1
inactive: [1] 3.5% | [2] -0.9% | [3] -1.6%

CC(=O)C1=C(Nc2ccc(C)cc2)CC(C)(O)C(C(C)=O)C1c1ccco1 (centres undefined)
inactive: [1] 1% | [2] 0% | [3] -2.3%

CNCCc1ccccn1
inactive: [1] 1.1% | [2] 1.1% | [3] -8.2%

COc1cc(OC)c(C(=O)CCCN2CCCC2)c(OC)c1
inactive: [1] 2.9% | [2] -0.9% | [3] -2.6%

C[N+](C)(C)CCOP(=O)(O)OP(=O)([O-])OC[C@H]1O[C@@H](n2ccc(N)nc2=O)[C@H](O)[C@@H]1O
inactive: [1] 6% | [2] 0.6% | [3] 8.1%

CC(C)C(CCN1C(=O)CCC1=O)C1CCOC(C)(C)C1 (centres undefined)
inactive: [1] 3% | [2] 0.5% | [3] 0.7%

Cc1ccccc1C(OCCN(C)C)c1ccccc1 (centres undefined)
inactive: [1] 1.2% | [2] 0.7% | [3] 2.5%

CC1CCN(C(=O)Oc2ccccc2)CC1
inactive: [1] -2.4% | [2] -1.5% | [3] 3.8%

CCOc1ccc(C(NC(C)=O)c2ccc(OC)c(OC)c2)cc1 (centres undefined)
inactive: [1] -2.9% | [2] -0.9% | [3] 5.8%

CCOC(=O)C1NN=C(C(=O)c2ccccc2)C1c1ccc(Cl)cc1 (centres undefined)
inactive: [1] 3% | [2] 1.4% | [3] 3.2%

CNC[C@H](O)c1ccc(O)c(O)c1
inactive: [1] -2.9% | [2] -0.9% | [3] -4.8%

COc1ccc(-c2cc(=O)oc3cc(OC(C)C(=O)O)ccc23)cc1 (centres undefined)
inactive: [1] 0.9% | [2] 2% | [3] 9.7%

Nc1ccc(-c2nc3ncccc3o2)c(Cl)c1
inactive: [1] -2.1% | [2] -1.8% | [3] -10.9%

O=C(O)CCCCCNC(=O)Nc1ccc2c(c1)OCCO2
inactive: [1] 1.3% | [2] -1.4% | [3] -10.1%

COc1ccc2[nH]cc(C3N4CC5(C)CN3CC(C)(C4)C5=O)c2c1 (centres undefined)
inactive: [1] 3% | [2] -0.2% | [3] 4.1%

CC1(C)O[C@@H]2C[C@H]3[C@@H]4CCC5=CC(=O)C=C[C@]5(C)[C@@]4(F)[C@@H](O)C[C@]3(C)[C@]2(C(=O)CO)O1
inactive: [1] -2.6% | [2] -3.3% | [3] -3.9%

O=C(N1CCCCC1)C1(c2ccccc2)CCOCC1
inactive: [1] 1.7% | [2] 1.3% | [3] -2.1%

Cn1c(=O)c(C(=O)NCCO)c(O)c2ccccc21
inactive: [1] 0.4% | [2] -0.1% | [3] -2.2%

CCc1nc(N)nc(N)c1-c1ccc(Cl)cc1
inactive: [1] 0.4% | [2] -0.6% | [3] -2.6%

CC(C)C[C@H](NC(=O)NC(C)C)C(=O)O
inactive: [1] 1.1% | [2] 0% | [3] 2.9%

CCCCOc1ccc(C(=O)CCN2CCCCC2)cc1
inactive: [1] 3.4% | [2] 1.8% | [3] -1.7%

COc1ccc2[nH]c(=O)c3c(c2c1)OC(C)(C)C=C3
inactive: [1] 1.1% | [2] 0.3% | [3] -4.6%

CN1C(C(=O)Nc2ccccn2)=C(O)c2sccc2S1(=O)=O
inactive: [1] 0.5% | [2] -0.2% | [3] -1.1%

OC(CCCN1CCCCC1)(c1ccccc1)c1ccccc1
inactive: [1] 3.3% | [2] 0% | [3] 7.6%

CC(C)c1ccc(/C=C/C(=O)O)cc1
inactive: [1] 1.6% | [2] -0.1% | [3] 11%

CC[N+](C)(C)c1cccc(O)c1
inactive: [1] 1.7% | [2] -0.2% | [3] 0.7%

O=C(c1ccco1)N(CCC(c1ccccc1)c1ccco1)Cc1ccco1 (centres undefined)
inactive: [1] -0.1% | [2] -0.1% | [3] 3.5%

Cn1c(=O)oc2cc(S(=O)(=O)N3CCc4ccccc4C3)ccc21
inactive: [1] -0.9% | [2] -3% | [3] -3.5%

NC12CC3CC(C1)CC(O)(C3)C2
inactive: [1] 4.4% | [2] -0.4% | [3] -0.7%

O=C(O)CCCN1C(=O)NC2NC(=O)NC21 (centres undefined)
inactive: [1] 0.1% | [2] -0.8% | [3] 0.4%

CC(C)CCOCC(=O)Nc1cccc(C(=O)O)c1
inactive: [1] 2.9% | [2] 0% | [3] -0.3%

CCC1CCc2c(sc(NC(=O)c3cccnc3)c2C(N)=O)C1 (centres undefined)
inactive: [1] -4.8% | [2] -2.3% | [3] -6.2%

CCN(Cc1cnn(C)c1)Cc1nc(C(c2ccccc2)c2ccccc2)no1
inactive: [1] 0.3% | [2] -2.2% | [3] -3.7%

NC(=O)c1ncn([C@@H]2O[C@H](CO)[C@@H](O)[C@H]2O)c1O
inactive: [1] -1.3% | [2] -1.9% | [3] -13.3%

NCc1ccccc1COc1ccccc1
inactive: [1] 2.3% | [2] 0.1% | [3] -1.7%

O=c1nc2sc3ccccc3n2c(=O)n1-c1ccc(Cl)cc1
inactive: [1] 0.3% | [2] -1.6% | [3] -7.9%

CN(C)CCOc1ccc(Cl)cc1C(C)(C)C
inactive: [1] -7.7% | [2] -2.2% | [3] -7.1%

NC(=O)c1cccnc1
inactive: [1] 1.8% | [2] -0.2% | [3] 3%

COc1cc2c(cc1OC)-c1nnc(C)n1C(C)(C)C2
inactive: [1] 0.7% | [2] 0.2% | [3] -2.5%

COc1ccc(-c2c(NC(=O)c3ccco3)n(C)c3ccccc3c2=O)cc1
inactive: [1] 1.5% | [2] 0.4% | [3] -0.7%

CC(=O)[C@H]1CC[C@H]2[C@@H]3CCC4=CC(=O)CC[C@]4(C)[C@H]3CC[C@]12C
inactive: [1] 2.7% | [2] 1.5% | [3] 3.1%

COC(=O)c1cc(C(=O)NCCC(C)C)cc([N+](=O)[O-])c1
inactive: [1] -5.3% | [2] -2.3% | [3] 2.1%

O=C(NC(=S)Nc1ccc(N2CCN(C(=O)c3ccccc3)CC2)cc1)c1cccs1
inactive: [1] -8.9% | [2] -3.2% | [3] -10.5%

Cc1[nH]c2ccccc2c1C(=O)C(=O)NCc1ccco1
inactive: [1] 0.1% | [2] -0.7% | [3] -5.5%

O=C(NC(Nc1ccccn1)C(Cl)(Cl)Cl)c1ccccc1 (centres undefined)
inactive: [1] -7.2% | [2] -1.5% | [3] 0.6%
